Experimental findings from PubChem BioAssay (EPA / NIEHS) are described below.

SMILES strings stand for the structures. Activity calls are given as the source filed them. The calls were made as follows: active = hit-call score of the fitted dose curve at least 0.9, where 1 is the maximum; inactive = score below 0.9.

Assay [1] is described as follows: ATG_GLI_CIS: Attagene CIS-FACTORIAL HepG2 Assay for human Zinc Finger Protein GLI1 (AID 2282945). Conditions: HepG2, Attagene cis-factorial reporter mRNA, GLI element; actives raise or lower the signal. Put shortly:
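HepG2 cells transiently transfected with cis-promoter multiplexed reporter units report endogenous transcription factor activity. After 24 h chemical exposure, reporter mRNA was quantified by RT-PCR, 6-FAM labelling, HpaI digestion and capillary electrophoresis, with bidirectional fitting against DMSO.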

Assay [2] is described as follows: ATG_GRE_CIS: Attagene CIS-FACTORIAL HepG2 Assay for human Glucocorticoid Response Elements (GRE) (AID 2282947). Conditions: HepG2 GRE cis-reporter, Attagene multiplex mRNA; actives raise or lower the signal. Summed up:
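HepG2 cells transiently transfected with multiple cis-promoter reporter units measure endogenous TF activity; 24 h compound exposure. Reporter mRNA quantified by RT-PCR, FAM labelling, HpaI digestion and capillary electrophoresis; bidirectional fit vs DMSO baseline.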

Assay [3] is described as follows: ATG_ISRE_CIS: Attagene CIS-FACTORIAL HepG2 Assay for human Interferon Regulatory Factor 1 (IRF1) binding to an Interferon-Stimulated Response Element (ISRE) (AID 2282948). The conditions noted are these: HepG2 ISRE cis-reporter (Attagene), mRNA transcription readout; actives raise or lower the signal. Put shortly:
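Transfected HepG2 (multiple reporter transcription units, cis elements) dosed 24 h. RNA → oligo(dT) RT → PCR → 6-FAM primer extension → HpaI → CE. DMSO = negative control/baseline.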

The nature of assay [4]: ATG_M_32_CIS: Attagene CIS-FACTORIAL HepG2 Assay for M32 Transcription Factor (Internal Marker) (AID 2282949).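 Also: background control marker of the multiplexed CIS panel rather than a real target.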 Conditions: HepG2 Attagene cis-factorial M32 reporter, mRNA; actives raise or lower the signal. Summed up:
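Internal background marker read-out: RT-PCR/capillary electrophoresis fluorescence of reporter transcripts from transiently transfected HepG2 cells after 24 h chemical exposure. Activity fitted bidirectionally relative to DMSO negative control.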

Assay [5] is described as follows: ATG_M_06_CIS: Attagene CIS-FACTORIAL HepG2 Assay for M06 Transcription Factor (Internal Marker) (AID 2282950). Conditions: HepG2 Attagene CIS-FACTORIAL M06 internal marker reporter; actives raise or lower the signal. Put shortly: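 Terse: HepG2, transient MRTU transfection (FuGene 6), 24 h dosing; total RNA, oligo(dT) RT, PCR, FAM label, HpaI cut, capillary electrophoresis; bidirectional fit vs DMSO baseline; background-control endpoint.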

Assay [6] deals with Hypoxia-inducible factor 1-alpha (Homo sapiens) (UniProt Q16665). Put plainly: ATG_HIF1a_CIS: Attagene CIS-FACTORIAL HepG2 Assay for human Hypoxia Inducible Factor 1 (HIF1A) (AID 2282951). Conditions: HepG2 Attagene cis-factorial HIF1a reporter transcription; actives raise or lower the signal. Summed up: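 Endogenous-TF cis reporter readout, human HepG2 cells, 24 h incubation; mRNA detected via RT-PCR and capillary electrophoresis fluorescence; DMSO-normalised bidirectional fitting.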

Assay [7] deals with Hepatocyte nuclear factor 6 (Homo sapiens) (UniProt Q9UBC0). Put plainly: ATG_HNF6_CIS: Attagene CIS-FACTORIAL HepG2 Assay for human Hepatocyte Nuclear Factor 6 (HNF6) (AID 2282952). Conditions: HepG2 Attagene cis-factorial HNF6 reporter transcription; actives raise or lower the signal. Put shortly:
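HepG2 cells transiently transfected with cis-element-driven multiplexed reporter units measuring endogenous transcription factor activity. After 24 h exposure, reporter mRNA quantified by RT-PCR, FAM-labelled fragments and capillary electrophoresis; bidirectional fitting versus DMSO.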

The target of assay [8] is Heat shock factor protein 1 (Homo sapiens) (UniProt Q00613). The experiment in a line: ATG_HSE_CIS: Attagene CIS-FACTORIAL HepG2 Assay for human Heat Shock Transcription Factor 1 (HSE) (AID 2282953). The conditions noted are these: HepG2 HSE cis-reporter, Attagene RNA transcription; actives raise or lower the signal. Summed up:
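Read-out: fluorescence of reporter-specific RT-PCR fragments separated by capillary electrophoresis. HepG2 carrying transfected cis-element reporter units; 24 h dosing; activity fitted in both directions relative to DMSO baseline.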

The nature of assay [9]: ATG_MRE_CIS: Attagene CIS-FACTORIAL HepG2 Assay for human Metal Responsive Element (MRE) (AID 2282954). The conditions noted are these: HepG2 MRE cis-reporter transcription, Attagene multiplex; actives raise or lower the signal. Put shortly: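 HepG2 cells transiently transfected with multiple cis-element reporter units measure endogenous MTF1-driven transcription. After 24 h compound exposure, reporter mRNA is quantified by RT-PCR with 6-FAM labelling, HpaI digestion and capillary electrophoresis; bidirectional fits versus DMSO.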

A short description of assay [10]: ATG_PBREM_CIS: Attagene CIS-FACTORIAL HepG2 Assay for human Phenobarbital-responsive Enhancer Module (PBREM) (AID 2282955). Conditions: HepG2 PBREM cis-reporter, Attagene multiplexed transcription; actives raise or lower the signal. Put shortly: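 Readout: reporter mRNA, fluorescent RT-PCR fragments separated by capillary electrophoresis. System: HepG2 transiently transfected with cis-regulated reporter units. Exposure: 24 h. Analysis: bidirectional, DMSO baseline.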

The target in assay [11] is Paired box protein Pax-6 (Homo sapiens) (UniProt P26367). Put plainly: ATG_Pax6_CIS: Attagene CIS-FACTORIAL HepG2 Assay for human Paired Box 6 (PAX6) (AID 2282956). The conditions noted are these: HepG2 CIS-FACTORIAL PAX6 reporter transcription, RNA readout; actives raise or lower the signal. Summed up: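 Transient MRTU transfection of HepG2 → compound exposure 24 h → TriZol RNA, oligo(dT) RT → PCR, 6-FAM primer extension, HpaI cut → capillary electrophoresis; activity fitted both directions against DMSO.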

Assay [12] is described as follows: ATG_PXRE_CIS: Attagene CIS-FACTORIAL HepG2 Assay for human Pregnane X Receptor Element (PXRE) (AID 2282957). The conditions noted are these: HepG2 Attagene CIS-FACTORIAL PXRE reporter, mRNA; actives raise or lower the signal. Put shortly:
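HepG2 cells transiently transfected with cis-element-driven multiplexed reporter units; after 24 h chemical exposure, reporter mRNA measured by RT-PCR, 6-FAM labelling, HpaI digestion and capillary electrophoresis. Bidirectional fitting relative to DMSO.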

Assay [13] in a line: ATG_PPRE_CIS: Attagene CIS-FACTORIAL HepG2 Assay for human Peroxisome Proliferator-activated Response Element (PPRE) (AID 2282958). Conditions: HepG2 PPRE cis-element reporter, Attagene transcription factor profiling; actives raise or lower the signal. Summed up: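 After human HepG2 hepatoma cells were transiently transfected with cis-promoter reporter constructs, they were exposed to test chemicals for 24 hours. Reporter RNA was then reverse-transcribed, PCR-amplified, FAM-labeled, HpaI-digested and quantified by capillary electrophoresis.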

The nature of assay [14]: ATG_RORE_CIS: Attagene CIS-FACTORIAL HepG2 Assay for human RAR-related Orphan Receptor Element (RORE) (AID 2282959). The conditions noted are these: HepG2 Attagene cis-factorial RORE reporter, mRNA; actives raise or lower the signal. Summed up:
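Measured here: transcript induction of a cis-regulated reporter in HepG2 cells transiently transfected via FuGene 6. After 24 h, RNA was processed by RT-PCR and fluorescent capillary electrophoresis; DMSO defined baseline activity.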

Assay [15] is described as follows: ATG_Sox_CIS: Attagene CIS-FACTORIAL HepG2 Assay for human SRY-box transcription factor (SOX) (AID 2282960). Conditions: HepG2 Attagene cis-factorial SOX reporter, mRNA; actives raise or lower the signal. Put shortly:
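Using transiently transfected HepG2 cells, reporter transcription driven by cis elements was assessed 24 h after dosing. Signal was fluorescence of capillary-separated RT-PCR products, with DMSO defining baseline activity.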

For assay [16], the target named is Transcription factor Sp1 (Homo sapiens) (UniProt P08047). Put plainly: ATG_Sp1_CIS: Attagene CIS-FACTORIAL HepG2 Assay for human Specificity Protein 1 (Sp1) (AID 2282961). The conditions noted are these: HepG2 Sp1 cis-reporter transcription, actives raise or lower the signal. Summed up:
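After transient transfection of HepG2 cells with cis-promoter reporter units and 24 h chemical treatment, reporter transcripts were quantified by RT-PCR and capillary electrophoresis fluorescence. Gain- and loss-of-signal fitted against DMSO.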

Assay [17] in a line: ATG_SREBP_CIS: Attagene CIS-FACTORIAL HepG2 Assay for human Sterol Regulatory Element Binding (SREBP) (AID 2282962). The conditions noted are these: HepG2 Attagene cis-factorial SREBP reporter, mRNA; actives raise or lower the signal. Put shortly:
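Transfected HepG2 (cis-regulated reporter library, endogenous TFs) → compound 24 h → total RNA → oligo(dT) RT → reporter-specific PCR → FAM primer extension, HpaI cut → CE fluorescence. Fit bidirectional vs DMSO.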

In assay [18] the target is Signal transducer and activator of transcription 3 (Homo sapiens) (UniProt P40763). Put plainly: ATG_STAT3_CIS: Attagene CIS-FACTORIAL HepG2 Assay for human Signal Transducer and Activator of Transcription 3 (STAT3) (AID 2282963). Conditions: HepG2, Attagene cis-factorial STAT3 reporter transcription; actives raise or lower the signal. Put shortly:
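HepG2 cells transiently transfected with cis-element-driven multiple reporter transcription units; after 24 h chemical exposure, reporter mRNA measured by RT-PCR, 6-FAM primer-extension labelling, HpaI digestion and capillary electrophoresis. Bidirectional fitting versus DMSO baseline.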

The nature of assay [19]: ATG_TA_CIS: Attagene CIS-FACTORIAL HepG2 Assay for human TA Basal Promoter (AID 2282964). Conditions: HepG2 Attagene CIS-factorial TA basal promoter reporter; actives raise or lower the signal. Summed up:
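Transfected HepG2, 24 h compound exposure; RNA → RT-PCR → FAM primer extension → HpaI cut → CE fluorescence. Gain/loss-of-signal fitted against DMSO negative control. Background-control readout.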

Assay [20] in a line: ATG_TCF_b_cat_CIS: Attagene CIS-FACTORIAL HepG2 Assay for human T-Cell-Factor with beta-catenin (TCF/b-cat) (AID 2282965). The conditions noted are these: HepG2 TCF/beta-catenin cis-reporter transcription, actives raise or lower the signal. Summed up: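 HepG2 cells transiently transfected with multiple cis-promoter-regulated reporter transcription units, so endogenous transcription factor activity is measured. Reporter mRNA read 24 hours after dosing by RT-PCR, fluorescent labelling and capillary electrophoresis; bidirectional fitting against DMSO.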

Chain of Hepatocyte nuclear factor 6 (Homo sapiens) (Q9UBC0 whole entry, looked up, the tested form may be a part): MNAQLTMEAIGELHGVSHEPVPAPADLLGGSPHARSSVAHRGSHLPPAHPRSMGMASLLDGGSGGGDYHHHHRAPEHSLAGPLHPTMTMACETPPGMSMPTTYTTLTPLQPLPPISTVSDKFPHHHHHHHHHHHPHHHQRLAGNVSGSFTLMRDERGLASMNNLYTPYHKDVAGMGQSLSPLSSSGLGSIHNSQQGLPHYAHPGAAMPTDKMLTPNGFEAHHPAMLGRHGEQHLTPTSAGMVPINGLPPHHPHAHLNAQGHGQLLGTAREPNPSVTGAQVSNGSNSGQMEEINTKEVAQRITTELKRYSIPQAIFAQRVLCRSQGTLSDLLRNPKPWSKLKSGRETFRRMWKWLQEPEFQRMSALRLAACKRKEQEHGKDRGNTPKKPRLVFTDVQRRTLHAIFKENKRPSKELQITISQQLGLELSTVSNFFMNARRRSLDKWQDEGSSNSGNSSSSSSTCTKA
Chain of Transcription factor Sp1 (Homo sapiens) (P08047 whole entry, looked up): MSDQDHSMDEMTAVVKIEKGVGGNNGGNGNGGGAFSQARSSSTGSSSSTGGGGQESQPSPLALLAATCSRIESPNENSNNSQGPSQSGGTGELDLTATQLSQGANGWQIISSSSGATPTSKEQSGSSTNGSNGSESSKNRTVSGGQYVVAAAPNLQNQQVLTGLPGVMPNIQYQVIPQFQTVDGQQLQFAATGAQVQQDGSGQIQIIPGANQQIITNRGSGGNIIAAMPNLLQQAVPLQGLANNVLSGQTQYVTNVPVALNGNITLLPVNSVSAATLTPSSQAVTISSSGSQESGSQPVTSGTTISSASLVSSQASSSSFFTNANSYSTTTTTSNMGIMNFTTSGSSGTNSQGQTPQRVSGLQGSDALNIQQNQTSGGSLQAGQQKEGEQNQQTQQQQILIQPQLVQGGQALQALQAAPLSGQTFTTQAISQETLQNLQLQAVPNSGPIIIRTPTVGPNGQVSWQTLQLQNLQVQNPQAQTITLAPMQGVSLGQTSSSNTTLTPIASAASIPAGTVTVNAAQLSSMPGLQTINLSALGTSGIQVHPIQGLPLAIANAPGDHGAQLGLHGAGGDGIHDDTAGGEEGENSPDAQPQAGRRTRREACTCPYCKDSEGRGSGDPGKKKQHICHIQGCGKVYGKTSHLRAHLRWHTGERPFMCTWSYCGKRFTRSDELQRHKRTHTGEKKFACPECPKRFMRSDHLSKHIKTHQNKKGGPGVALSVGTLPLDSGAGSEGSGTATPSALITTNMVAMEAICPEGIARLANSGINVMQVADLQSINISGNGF
Chain of Paired box protein Pax-6 (Homo sapiens) (P26367 whole entry, looked up): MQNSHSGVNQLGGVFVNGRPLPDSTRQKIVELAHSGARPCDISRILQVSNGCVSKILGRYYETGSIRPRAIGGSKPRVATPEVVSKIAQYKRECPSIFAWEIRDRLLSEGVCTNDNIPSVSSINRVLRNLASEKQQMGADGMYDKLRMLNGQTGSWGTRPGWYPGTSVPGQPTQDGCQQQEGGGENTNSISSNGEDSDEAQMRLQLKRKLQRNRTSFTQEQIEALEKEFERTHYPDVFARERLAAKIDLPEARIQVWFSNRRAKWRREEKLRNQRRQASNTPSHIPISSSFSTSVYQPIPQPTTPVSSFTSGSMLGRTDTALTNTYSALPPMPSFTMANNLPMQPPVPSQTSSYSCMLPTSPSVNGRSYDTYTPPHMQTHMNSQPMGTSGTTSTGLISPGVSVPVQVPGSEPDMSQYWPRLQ
Chain of Heat shock factor protein 1 (Homo sapiens) (Q00613 whole entry, looked up, the tested form may be a part): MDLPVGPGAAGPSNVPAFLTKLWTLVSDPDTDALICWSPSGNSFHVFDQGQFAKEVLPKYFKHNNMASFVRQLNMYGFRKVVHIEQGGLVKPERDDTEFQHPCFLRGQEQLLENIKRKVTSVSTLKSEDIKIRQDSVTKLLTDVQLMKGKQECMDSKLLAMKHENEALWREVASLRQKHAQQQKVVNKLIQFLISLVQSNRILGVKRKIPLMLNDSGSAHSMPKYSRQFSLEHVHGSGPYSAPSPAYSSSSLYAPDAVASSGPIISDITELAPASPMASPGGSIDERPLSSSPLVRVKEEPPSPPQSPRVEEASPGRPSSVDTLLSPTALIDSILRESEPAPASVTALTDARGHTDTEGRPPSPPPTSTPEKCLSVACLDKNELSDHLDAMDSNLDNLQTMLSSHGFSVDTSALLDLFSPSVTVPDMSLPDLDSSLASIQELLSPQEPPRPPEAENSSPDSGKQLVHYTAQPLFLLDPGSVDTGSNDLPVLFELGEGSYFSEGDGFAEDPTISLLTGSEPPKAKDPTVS
Chain of Hypoxia-inducible factor 1-alpha (Homo sapiens) (Q16665 whole entry, looked up): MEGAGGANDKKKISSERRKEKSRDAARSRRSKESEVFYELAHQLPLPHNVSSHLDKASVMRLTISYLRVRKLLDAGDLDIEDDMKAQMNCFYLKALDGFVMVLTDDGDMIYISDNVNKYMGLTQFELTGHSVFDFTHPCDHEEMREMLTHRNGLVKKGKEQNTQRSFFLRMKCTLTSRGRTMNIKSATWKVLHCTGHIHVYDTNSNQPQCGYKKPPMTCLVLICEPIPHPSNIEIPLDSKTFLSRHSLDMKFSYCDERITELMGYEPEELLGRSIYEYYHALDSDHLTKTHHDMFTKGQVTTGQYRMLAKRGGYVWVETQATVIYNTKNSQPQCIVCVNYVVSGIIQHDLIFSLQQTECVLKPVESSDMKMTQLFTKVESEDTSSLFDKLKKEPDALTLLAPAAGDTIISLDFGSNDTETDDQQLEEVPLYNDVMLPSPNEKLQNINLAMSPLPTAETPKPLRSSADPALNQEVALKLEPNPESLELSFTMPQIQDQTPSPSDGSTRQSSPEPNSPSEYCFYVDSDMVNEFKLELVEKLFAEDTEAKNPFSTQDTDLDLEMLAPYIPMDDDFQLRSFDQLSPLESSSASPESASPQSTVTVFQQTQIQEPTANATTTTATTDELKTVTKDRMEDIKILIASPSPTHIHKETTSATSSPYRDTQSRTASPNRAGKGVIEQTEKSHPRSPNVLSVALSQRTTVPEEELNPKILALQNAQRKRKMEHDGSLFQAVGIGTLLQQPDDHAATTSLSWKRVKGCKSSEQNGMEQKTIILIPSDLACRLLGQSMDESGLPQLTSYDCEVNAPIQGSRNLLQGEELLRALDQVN
Chain of Signal transducer and activator of transcription 3 (Homo sapiens) (P40763 whole entry, looked up): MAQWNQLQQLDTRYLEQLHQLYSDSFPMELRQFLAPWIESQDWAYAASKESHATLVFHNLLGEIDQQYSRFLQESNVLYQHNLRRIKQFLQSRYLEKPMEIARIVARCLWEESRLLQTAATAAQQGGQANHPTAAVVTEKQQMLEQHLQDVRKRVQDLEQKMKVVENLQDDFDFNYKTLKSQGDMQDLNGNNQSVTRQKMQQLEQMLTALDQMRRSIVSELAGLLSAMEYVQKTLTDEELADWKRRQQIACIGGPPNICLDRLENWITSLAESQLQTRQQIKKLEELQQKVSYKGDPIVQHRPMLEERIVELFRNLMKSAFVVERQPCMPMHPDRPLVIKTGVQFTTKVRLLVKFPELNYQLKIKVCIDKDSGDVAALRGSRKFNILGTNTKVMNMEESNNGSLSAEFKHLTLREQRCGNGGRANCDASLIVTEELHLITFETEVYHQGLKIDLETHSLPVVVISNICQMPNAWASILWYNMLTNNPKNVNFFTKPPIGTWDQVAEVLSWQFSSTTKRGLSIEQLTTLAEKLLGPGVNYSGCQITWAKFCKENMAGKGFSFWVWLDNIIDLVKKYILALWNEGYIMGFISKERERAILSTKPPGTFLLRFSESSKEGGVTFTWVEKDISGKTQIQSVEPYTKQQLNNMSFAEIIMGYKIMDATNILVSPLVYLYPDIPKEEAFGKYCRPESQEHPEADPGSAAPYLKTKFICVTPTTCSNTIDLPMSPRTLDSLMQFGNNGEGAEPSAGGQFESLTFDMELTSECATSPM

Turning to `CC(C)N(C(=O)COc1nnc(C(F)(F)F)s1)c1ccc(F)cc1`, the call in assay [1], in assay [2], in assay [3], in [4], in assay [5] and in assay [6] was inactive. For the same compound, the compound was called inactive in assay [7], in assay [8], in assay [9], in assay [11], in assay [13] and in [14]. The result in [15], in [16], in [17], in [18], in assay [19] and in assay [20] was inactive. The AC50 is 11.5 µM (active) in [10] and 7.54 µM (active) in [12].

For the compound `CCC(C)(NC(=O)c1cc(Cl)c(C)c(Cl)c1)C(=O)CCl` (stereo not given), the compound was classed as inactive in [1], in assay [2], in assay [3], in assay [4], in assay [5] and in assay [6]. Further, the outcome in [7], in assay [8], in assay [9], in assay [10], in assay [11] and in [13] was inactive. Further, the compound was called inactive in [14], in [15], in assay [16], in [17], in assay [18] and in assay [19]. The call in assay [20] was inactive. Also, the AC50 in [12] was 1.58 µM (active).

As for `COP(=S)(OC)Oc1ccc(SC)c(C)c1`, the outcome in assay [1], in [2], in assay [3], in [4], in assay [5] and in assay [6] was inactive. The call in [7], in assay [8], in [9], in assay [11], in assay [13] and in assay [15] was inactive. The result in assay [16], in assay [18], in assay [19] and in assay [20] was inactive. Further, the AC50 in [10] was 39.3 µM (active); in assay [12], 10.8 µM (active); in [14] it was 53.7 µM (active); in [17], 24.7 µM (active).
